Screening data (PubChem BioAssay)
Compounds with a hit are over-represented: about 5.5% of the library has one in this group of screens.
Giardia kill: kills Giardia lamblia | Giardia lamblia trophozoite viability | activity change, % at 7.66 µM, hits read low | 340,000 compounds, 0.15% hits; in the data active means activity change below about -80%; inconclusive means between about -30% and that limit;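 further: parasites exposed to compound for two days anaerobically before the ATP read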
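Trophozoite viability was measured as ATP-dependent luminescence, read 15-30 min after reagent addition. Before that, parasites at 100 cells/well were exposed to compounds for 48 h, anaerobically, at 37 deg C.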
ELG1 repair inh: inhibitors of ELG1-dependent DNA repair in HEK293T cells; HEK293T ELG1-luciferase reporter, luminescence, 16 h; DNA damage induced by 5-fluorouridine; Potency, µM (doses to about 46.1 µM), actives largely listed as inhibitors; 330,000 compounds, 2.3% hits; further: nearly all actives have a fitted effect of over 55% in size
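In this reporter screen, reduction of luminescence relative to DMSO vehicle indicated activity. Compounds and 5-fluorouridine were added together to 2,000 cells per well, incubated for 16 hr at 37 °C, then developed with ONE-Glo.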
FBPA coupling cs: coupling enzyme interference in Giardia aldolase counter-screen; coupling enzyme system counterscreen, AmpLite Red fluorescence; activity change, negative = inhibition, % at 58.2 µM, hits read low; 290,000 compounds, 0.67% hits; in the data active means activity change below about -30%
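First, compound is pin-transferred into glyceraldehyde-3-phosphate coupling-enzyme reagent at 57.5 uM final and held 10 min at RT. Next, substrate, coupling system and AmpLite Red are added. After 20 min RT, fluorescence (525/598 nm) is read.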
Sfp inh: blocks B. subtilis Sfp PPTase activity | AID 1490 | 310,000 compounds, 3.5% hits | Potency, µM, usual class: inhibitors | Biochemical Sfp PPTase activity, qHTS | Q9F4F7;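 further: the enzyme is Sfp with the accession as filed and its product quenches rhodamine fluorescence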
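Sfp 15 nM + cpd, 15 min RT; start w/ rhodamine-CoA 5 uM, BHQ-2-YbbR 12.5 uM (final); 50 mM Hepes pH 7.6, 10 mM MgCl2, 0.01% NP-40, 0.01% BSA; read 525/598 nm at 0 and 30 min.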
Of the large screens only hits and unclear results are named; the others gave an inactive call; ! = a repeat was not active. Unless noted, the call rests on the fitted dose curve; in most records, active means well fitted curve in the direction sought with a large enough effect; inconclusive means small, poorly fitted or top-dose-only effect, or another doubt; inactive means no such curve, though single readings can be large; an effect the other way counts as inactive or inconclusive.

O=C(COC(=O)c1ccc(Cl)nc1)NCCc1ccccc1	none (no result: FBPA coupling cs, Sfp inh)
Cc1ccccc1C(=O)Nc1nnc(S(=O)(=O)N(C)Cc2ccco2)s1	Sfp inh 45µM
COc1ccc(OCc2nc3ccc(S(=O)(=O)Nc4ccccc4Cl)cc3[nH]2)cc1	none
CCOC(=O)N1CCC(NC(=O)c2cnn3c2NC(c2ccco2)CC3C(F)(F)F)CC1 (stereo not given)	Sfp inh 56µM (no result: ELG1 repair inh)
O=C(O)C(c1ccccc1)N1C(=O)c2ccccc2C1=O (stereo not given)	none
Cc1ccc(Cn2c(=N)n(CC(=O)c3ccc([N+](=O)[O-])cc3)c3ccccc32)cc1	Sfp inh 35µM
Oc1ccc(N=Cc2cc(Br)c(N3CCOCC3)o2)cc1	Sfp inh 39.8µM
CCOc1ccc(NC(=O)CCC(=O)c2ccc(OC)cc2)cc1	none
COC(=O)C1=C(C)OC(N)=C(C#N)C1c1cc(OC)c(OCC(N)=O)cc1Cl (stereo not given)	FBPA coupling cs -30
O=C(CN1C(=O)NC2(CCCCCC2)C1=O)N1CCN(c2ccccc2)CC1	none (no result: FBPA coupling cs, Sfp inh)
O=C1N=c2ccccc2=C1c1[nH]c(=S)[nH]c1O	ELG1 repair inh inconclusive
O=C(COC(=O)C12CC3CC(CC(C3)C1)C2)Nc1ccc([N+](=O)[O-])cc1Cl	ELG1 repair inh 21µM
CC(CCc1ccccc1)NC(=O)c1ccc(C(=O)NC(C)CCc2ccccc2)cc1 (stereo not given)	ELG1 repair inh 5.2µM
O=C(NC(=S)NNC(=O)c1ccco1)c1ccc(Br)cc1	none
CC1CCC(NC(=O)c2cc(S(=O)(=O)N(C)C)ccc2N2CCCC2)CC1 (stereo not given)	ELG1 repair inh inconclusive (no result: FBPA coupling cs, Sfp inh)
Cc1cc2c(c(=O)n1Cc1cccnc1)C(c1cccs1)C(C#N)=C(N)O2 (stereo not given)	ELG1 repair inh inconclusive, Sfp inh 79.4µM
Cc1cccc(C(=O)NCC(=O)OCCOc2ccccc2Cl)c1	none (no result: FBPA coupling cs, Sfp inh)
CCC(=O)N1CCC2(CC1)Oc1ccc(Cl)cc1C(=O)C21CC(c2ccc(Cl)cc2)=NO1 (stereo not given)	ELG1 repair inh 10µM
O=C(O)c1ccc2cccc(O)c2n1	Sfp inh 2.8µM
C[C@@]12CCC3c4ccc(OS(=O)(=O)O)cc4CCC3C1CCC2O (stereo not given in full)	none (no result: Giardia kill, ELG1 repair inh)
COc1cccc(-c2cc(C(=O)Nc3c(C)nn(Cc4ccccc4)c3C)no2)c1	ELG1 repair inh 21µM
Cc1ccc(S(=O)(=O)NC(C)(C)CSc2nnc(Nc3ccccc3)s2)cc1	ELG1 repair inh 23µM
CCOC(Cn1c(SCC(=O)Nc2cc(C)on2)nc2ccccc2c1=O)OCC	none
O=S(=O)(NC1CC1)c1ccc(Br)cc1N1CCC[C@H]1CO	none (no result: ELG1 repair inh, FBPA coupling cs, Sfp inh)
CCCCCCCCNc1ncnc2[nH]ncc12	none (no result: ELG1 repair inh, FBPA coupling cs, Sfp inh)
Cc1ccccc1/C=N/n1c(COc2ccccc2)n[nH]c1=S	none
CC(=N)c1c(O)cc(C)oc1=O	none (no result: ELG1 repair inh, FBPA coupling cs, Sfp inh)
COc1cc(CNC(C)c2ccccc2)cc(Cl)c1OCC(=O)Nc1ccccc1 (stereo not given)	Giardia kill inconclusive, Sfp inh 56µM
Cc1ccc(CSc2ncn(-c3ccccc3)n2)cc1	ELG1 repair inh inconclusive
O=C(Nc1ccn(CC(=O)N2CCN(c3ccccn3)CC2)c(=O)n1)OCc1ccccc1	none (no result: FBPA coupling cs, Sfp inh)
CCOc1ccc(CC(=O)Nc2sc(Cc3ccccc3)cc2C(N)=O)cc1OCC	Sfp inh 28µM
O=c1oc2c(O)c(O)cc3c(=O)oc4c(O)c(O)cc1c4c23	FBPA coupling cs -78.5!, Sfp inh inconclusive
O=C1C2=CC[C@H]3C(=O)N(c4cccc(Oc5ccccc5)c4)C(=O)[C@@H]3[C@@H]2[C@H](O)[C@@H]2O[C@H]12	none (no result: Giardia kill, ELG1 repair inh)
COc1ccc(CCNC(=O)c2cc(C(=O)c3cc(C)ccc3O)cn(CCc3ccc(OC)cc3)c2=O)cc1	ELG1 repair inh 13µM
NC1(C(=O)O)CC(C(=O)O)C1 (stereo not given)	Sfp inh 50µM (no result: Giardia kill, ELG1 repair inh)
O=C(Nc1ccc(Cl)cc1)[C@@H]1[C@@H]2C(=O)N(c3cccc(F)c3)C(=O)[C@@H]2[C@H]2C=CC=NN21	none
COc1ccc(NC(=O)N2CCc3nc(-c4ccc(OC)cc4C)c4c(c3C2)CO[C@@H](c2ccccc2)C4)cc1	none (no result: Giardia kill, ELG1 repair inh)
CCN(C(=O)COC(=O)Cn1c(=O)oc2ccccc21)c1c(N)n(Cc2ccccc2)c(=O)[nH]c1=O	none (no result: ELG1 repair inh, FBPA coupling cs, Sfp inh)
Cc1ccc(-c2cc(C(F)(F)F)n3ncc(C(=O)N4CCN(C)CC4)c3n2)cc1	ELG1 repair inh 9.2µM
Cc1nc2ccccc2c(=O)n1/N=C/c1ccccc1O	ELG1 repair inh inconclusive
CCCN(CCC)Cc1c(C(=O)N/N=C/C(C)=C\c2ccco2)nnn1-c1nonc1N	ELG1 repair inh 21µM
CCCCCCCCCCCCCCCCn1cc[n+](CC(C)=O)c1	Sfp inh 35.5µM
COCc1c(C#N)c(NCc2cc(OC)c(OC)c(OC)c2)nc(C)c1[N+](=O)[O-]	ELG1 repair inh 16µM
O=C(CN1C(=O)/C(=C2\SC(=S)N(CCS(=O)(=O)O)C2=O)c2ccccc21)Nc1cccc(Br)c1	Sfp inh 56.2µM
COc1ccc(Nc2cc(NCCCO)c([N+](=O)[O-])c3nonc23)cc1	none
N#Cc1sc2nc(-c3cccs3)cc(-c3ccc(Cl)cc3)c2c1N	none
COc1ccc2[nH]c(=O)c(NC(N)=S)nc2c1	ELG1 repair inh inconclusive, Sfp inh 35µM
Cc1ccc(N2C(=O)C3C4C=CC(CNC(=S)Nc5ccc(F)cc5)(O4)C3C2=O)cc1 (stereo not given)	Sfp inh 14µM
Cc1nn(C)c(C(=O)NC(=S)Nc2ccc([N+](=O)[O-])cc2)c1Cl	Sfp inh 32µM
COc1cc2c(cc1NC(=O)/C=C/c1cc(OC)c(OC)c(OC)c1)oc1ccccc12	ELG1 repair inh 5.8µM, Sfp inh inconclusive
CC(C)(C)NC(=S)NCc1ccco1	ELG1 repair inh inconclusive, Sfp inh 3.5µM
Oc1cccc(/C=N/Nc2cc(N3CCCC3)nc(N3CCCC3)n2)c1	ELG1 repair inh 26µM, FBPA coupling cs -32
COc1ccccc1CN1CC(C(=O)NCCn2ccc(C)n2)CCC1=O (stereo not given)	none
CSc1nc(O)c(C(c2ccc(O)cc2)c2c(O)nc(SC)[nH]c2=O)c(=O)[nH]1	Sfp inh 50µM
Cc1noc(NS(=O)(=O)c2ccc(NC(=O)CSc3ncccn3)cc2)c1C	ELG1 repair inh inconclusive
CC(C)Oc1ccc(S(=O)(=O)N2CCOCC2)cc1NC(=O)c1cc([N+](=O)[O-])ccc1N1CCOCC1	ELG1 repair inh inconclusive (no result: FBPA coupling cs, Sfp inh)
